Screening results: PubChem BioAssay, Sanford-Burnham Center for Chemical Genomics
Most compounds without a hit are left out; they make up all but 3.9% or so of the library.
TWEAK-Fn14 inh = inhibitors of TWEAK-Fn14 signaling, primary screen, luciferase reporter cells, uHTS | AID 1159606, 2016 | inhibition, % at 10 µM | TWEAK-stimulated Fn14 reporter cells, luciferase luminescence, 8 h | hit rate 2% among 360,000; in the data active = inhibition above about 50%
HIF-2a block = HIF-2a reporter inhibitors, primary screen, luminescence, 786-0 RCC cells | inhibition, % at 18.8 µM | hit rate 0.72% among 360,000 | 786-0 RCC cells HIF-2a reporter, luciferase luminescence, overnight;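 active = inhibition of the luminescence signal of 40% or more relative to plate controls, in a single-dose primary screen at 18.75 µM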
TROY signal inh = inhibitors of TROY-driven NF-kB signaling, primary screen, Q293 LMP1-TROYcd cells, NF-kB luciferase, uHTS; AID 1347056, 2019; hit rate 0.98% among 360,000; inhibition, % at 10 µM; Q293 LMP1-TROYcd NF-kB luciferase reporter, 4 h;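 active = compounds whose plate-normalised and pattern-corrected inhibition of the luciferase reporter signal at the single screening dose is 50% or more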
KKLEB cytotox = cytotoxicity in KKLEB CF airway cells, primary screen, cytotoxicity control for CF NF-kB inhibitor project, cell-based, uHTS, fluorescence assay plates; KKLEB CF airway cells viability, ATPlite luminescence, overnight; stronger effect = lower value; cells stimulated with P. aeruginosa culture filtrate; activity change (cytotoxicity), % at 5 µM; hit rate 0.36% among 360,000; AID 602141, 2011;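 active = corrected activity change at or below -50% at 5 µM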
CF NFkB block = inhibitors of PAF-induced NF-kB signaling, primary screen, cell-based, GFP fluorescence, uHTS. inhibition, % at 5 µM. KKLEB NF-kB-GFP reporter, GFP fluorescence overnight. hit rate 0.86% among 360,000;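 active = at least 50% inhibition at 5 µM, scaled per plate between neutral and stimulator controls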;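 note: PAF is a Pseudomonas aeruginosa culture filtrate used as stimulus; plate controls were PAF-stimulated DMSO wells for no effect and unstimulated DMSO wells for full effect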
Peg3 prom inh = Peg3 promoter-driven luciferase inhibitors, primary screen, cell-based, HeLa, luciferase luminescence. hit rate 1.7% among 360,000. HeLa PEG-Prom luciferase reporter, overnight. inhibition, % at 20 µM. AID 588405, 2011;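 active = inhibition of at least 50% at 20 µM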
An asterisk follows results filed as active; . = no result shown.

SMILES | TWEAK-Fn14 inh | HIF-2a block | TROY signal inh | KKLEB cytotox | CF NFkB block | Peg3 prom inh
CCOc1cc(N2CCOCC2)c(OCC)cc1NC(=O)C1CC(=O)N(c2ccccc2OCC)C1 (centres undefined) | 1 | -2 | -14 | -19 | -5 | 5
COc1ccc(-c2csc(C3=C(O)CN(Cc4ccc(Cl)cc4)C3=N)n2)cc1OC | -10 | -9 | 16 | -28 | 29 | 28
CN(C)/C=N/C(=S)Nc1ccc(F)cc1 | 88* | -58 | . | -2 | -3 | -48
CC1CCc2c(sc3nc(CN4CCOCC4)nc(NS(=O)(=O)c4cccc([N+](=O)[O-])c4)c23)C1 (centres undefined) | -12 | 9 | 22 | -6 | -11 | 15
CC(=O)N(C)c1ccc(NS(=O)(=O)Cc2ccccc2)cc1 | 45 | -22 | 57* | -4 | -7 | -26
COCCN1C(=O)/C(=C/c2ccc(Oc3ccc([N+](=O)[O-])cn3)c(OC)c2)SC1=Nc1ccccc1 | -12 | -11 | 7 | -12 | -7 | 5
Cc1ccc(NC(=O)CN2C(=S)NC(C)(C)CC2C)cc1Cl (centres undefined) | 12 | 9 | 4 | 4 | 12 | 22
O=C1CSC(c2ccc(Cl)c(Cl)c2)N1c1nccs1 (centres undefined) | -30 | 2 | -15 | -3 | -3 | 15
C/C(=N\Nc1nc2ccccc2s1)c1cccs1 | 68* | -132 | -1 | -17 | -7 | -106
Cc1cc(N2CCC(C)CC2)nc2cccc(O)c12 | -1 | -167 | -11 | -16 | 5 | -184
Cc1csc(-c2cc(C(=O)NCc3cc(C(F)(F)F)cc(C(F)(F)F)c3)n[nH]2)c1 | -80 | -6 | 52* | -5 | 0 | 15
COc1ccc(-c2nc(NC(=O)CSCCO)sc2C)cc1 | 1 | -2 | -24 | -1 | -2 | 10
CC(C)Sc1nc(SCC(=O)O)c2c3c(sc2n1)COC(C)(C)C3 | -15 | -64 | -44 | -1 | 8 | -31
C(=C\c1nc(N2CCCC2)c2ccccc2n1)/c1ccccc1 | -28 | -78 | -38 | -5 | -87 | 103*
CCOc1ccc(Nc2nc(Cc3nnc(SCC(=O)N(CC)CC)n3C)cs2)cc1 | -6 | 24 | 3 | -4 | 1 | 6
O=c1cc(C(F)(F)F)nc(SCc2cccc3ccccc23)[nH]1 | -28 | -31 | 62* | 4 | 2 | -14
Cc1ccc(NS(=O)(=O)c2ccc(NC(=O)CN(c3cc([N+](=O)[O-])ccc3C)S(C)(=O)=O)cc2)c(C)c1 | 62* | 11 | 39 | 25 | -17 | 50*
O=C(O)c1ccc(COc2ccc3ccccc3c2)o1 | 28 | -139 | -35 | 0 | -19 | -113
CC(C)c1ccccc1NC(=S)N1CCN(Cc2ccc3c(c2)OCO3)CC1 | 1 | 10 | -9 | -4 | 12 | 11
CN(C(=O)C(=O)c1cn(CC(=O)N2CCCC2)c2ccccc12)C1CCCCC1 | 6 | 11 | -21 | 8 | 1 | 19
CC(=O)Nc1nnc(SCC(=O)NCCOc2ccccc2)s1 | 7 | 10 | -15 | 0 | -12 | -4
COc1cc(-c2cnc3c(NC=O)cc(-c4ccccc4)cn23)cc(OC)c1OC | 19 | -16 | 24 | -9 | 43 | 10
CCCCCc1cc(=O)oc2c(C(CCN(CC)CC)c3ccc(N(C)C)cc3)c(OC)cc(OC)c12 (centres undefined) | 7 | 4 | 5 | -36 | 26 | 100*
CCCC(C)C(=O)N(Cc1ccccc1)c1ccccn1 (centres undefined) | 61* | -10 | 0 | -3 | 8 | 18
COc1ccccc1C(=O)NCCC(=O)Nc1nc2ccccc2[nH]1 | 32 | -17 | 13 | -4 | 28 | -30
SMILES | TWEAK-Fn14 inh | HIF-2a block | TROY signal inh | KKLEB cytotox | CF NFkB block | Peg3 prom inh
Nc1ccc(-c2cnc(-c3ccc(N)cc3)nc2)cc1 | 67* | -21 | -4 | 1 | -32 | -193
Cc1oc2cc3c(C(=O)N4CCCCC4)c(C)oc3cc2c1C(=O)N1CCCCC1 | 74* | -80 | 60* | 8 | 5 | -129
CN(C)S(=O)(=O)Oc1ccsc1C(=O)Nc1ccc(Cl)c(Cl)c1 | 22 | -23 | -1 | -4 | 12 | 8
Cc1ccc(CNc2ccc3c(c2)ncn3C(C)(C)C)cc1 | 8 | -249 | 63* | -12 | 16 | -259
COc1ccc2c(c1)c(CC(=O)Nc1nnc(C3CC3)s1)c(C)n2C(=O)c1ccc(Cl)cc1 | 58* | -27 | 53* | 11 | -14 | 8
CC(NS(=O)(=O)c1ccc([N+](=O)[O-])cc1)C(c1cccs1)N1CCOCC1 (centres undefined) | -2 | 7 | 4 | -3 | 11 | 13
S=C(Nc1ccc2nsnc2c1)NC1CCCCC1 | 6 | -215 | -70 | -6 | 14 | -252
Cc1c(Cc2ccccc2)sc(/N=C/c2c(O)ccc3ccccc23)c1C(N)=O | 42 | 0 | 24 | 2 | 5 | 27
CN(C(=O)OC(C)(C)C)[C@H](Cc1ccccc1)C(=O)N[C@H]1CCCCNC1=O | -13 | -5 | -7 | 12 | -8 | 5
CC(=O)OCC(=O)C1(O)CCC2C3CC(C)C4=CC(=O)C=CC4(C)C3(F)C(O)CC21C (centres undefined) | -11 | 18 | 24 | 19 | 80* | 8
CN(C)CC/C=C1\c2ccccc2Sc2cc(F)c(Cl)cc21 | -25 | 13 | 3 | 5 | 12 | 62*
CCn1c(SCC(=O)Nc2nc(-c3ccccc3)cs2)nnc1-c1ccccc1 | 54* | -58 | 43 | -8 | -39 | 4
Cc1ccc(NC(=O)c2ccc3c(c2)OCCO3)cc1S(=O)(=O)Nc1cccc(Cl)c1 | 62* | -139 | 59* | 12 | 13 | -110
O=C(Nc1nc2ccccc2[nH]1)c1ccc(F)cc1 | 69* | -87 | 10 | -19 | -2 | -51
CCc1ccc2c(c1)C1(NN=C(c3cccc4ccccc34)S1)C(=O)N2 (centres undefined) | -17 | 10 | 1 | 6 | -3 | 51*
O=C(CCN1C(=O)/C(=C/c2ccccc2Cl)SC1=S)NNC(=O)c1ccccc1O | -26 | 13 | -1 | -1 | -16 | 21
Cc1onc(-c2ccccc2)c1CNC(=O)Nc1ccc(C(F)(F)F)cc1 | 9 | 26 | 50* | -9 | -2 | 26
